This passage reports inhibition results from PubChem BioAssay AID651636 (Sanford-Burnham Center for Chemical Genomics, 2012).

Screen size: about 360,000 compounds; about 3,000 (0.83%) were called active. Cut-off read from the data, not from the text of the source: active = inhibition above about 38%; inactive = the rest. This excerpt belongs to a sample that is enriched for actives.

Sequence of G-protein coupled receptor 183 (Homo sapiens) (P32249 whole entry, looked up, the tested form may be a part): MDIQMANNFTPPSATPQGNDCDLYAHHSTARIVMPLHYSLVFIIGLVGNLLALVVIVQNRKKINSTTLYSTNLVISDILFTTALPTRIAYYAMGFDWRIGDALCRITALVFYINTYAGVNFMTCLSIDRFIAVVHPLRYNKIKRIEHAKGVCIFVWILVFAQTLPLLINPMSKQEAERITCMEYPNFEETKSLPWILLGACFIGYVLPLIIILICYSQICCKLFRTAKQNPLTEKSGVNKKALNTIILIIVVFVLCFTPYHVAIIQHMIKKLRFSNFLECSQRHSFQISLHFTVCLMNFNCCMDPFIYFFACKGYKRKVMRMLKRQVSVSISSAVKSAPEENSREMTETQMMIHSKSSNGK

The assay has as its target G-protein coupled receptor 183 (Homo sapiens) (UniProt P32249). In words: blockers of oxysterol-driven EBI2 arrestin signaling – cell-based, luminescence, 7a,25-OHC stimulation, uHTS, primary screen (AID 651636).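 Note: enzyme fragment complementation signal reports receptor beta-arrestin coupling in cells; 0% = agonist plus DMSO wells and 100% = wells without agonist.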 The settings on record: EBI2 beta-arrestin recruitment, 7a,25-OHC stimulated, at 5 µM, hits give high values.
With `O=C(Cc1ccccn1)c1ccc(O)cc1O`, the inhibition (usually the drop in the measured response relative to a control, in per cent) was 9.45% (inactive). As for `Cc1cc(C(=O)N2CCN(c3ccccn3)CC2)c(C)o1`, the inhibition is -3.6% (inactive).

As for `CN(C)C(=S)N=c1ssc(=S)n1Cc1ccco1`, the inhibition is -5.43% (inactive).

In the case of `COCc1cc(C)n(CC(=O)NCC2CCCO2)c(=O)c1C#N` (configuration not stated), the inhibition was 2.55% (inactive). Next, `O=C(COc1ccc2c(c1)CCC2)N1CCN(c2ccc(F)cc2)CC1`: 44.5% (active). Next, `O=C(NCc1ccc(Cl)cc1)c1cc(=O)nc2sc(-c3ccccc3)nn12`: 49.6% (active); `COc1ccc(CCNC(=O)CN(c2ccccc2)S(=O)(=O)c2ccccc2)cc1`: -2.04% (inactive); `Cc1ccc([N+](=O)[O-])cc1S(=O)(=O)N1CCCN(C)CC1`: -7.92% (inactive). Next, `Cc1cccc(N2CCN(C(=O)c3cc4c(=O)[nH]c5ccccc5c4n3C)CC2)c1C`: 88.2% (active); `COc1ccc(C2Nc3ccccc3C(=O)N2c2ccc(Cl)cc2)cc1Cn1cc([N+](=O)[O-])cn1` (configuration not stated): 4.76% (inactive); `COc1ccc(CCNC(=O)CCn2c(=O)c3ccccc3n(CC(=O)NCC3CCCO3)c2=O)cc1OC` (configuration not stated): -15.5% (inactive).

Consider `O=C(O/N=C(/c1ccccc1)c1ccncc1)c1ccccc1[N+](=O)[O-]`, for which the inhibition was -3.57% (inactive). With `COc1ccc(C)cc1NC(=O)CSc1nnc(CC(=O)Nc2ccccc2F)n1C`, the inhibition is 6.35% (inactive). For `CCOC(=O)N1CCN(C(=O)COc2ccc(Br)cc2)CC1` the value was 89% (active); for `COc1ccc([C@H]2CC(=O)C=C(/C=C/c3ccccc3)C2)cc1`, 34.9% (inactive); for `COC(=O)[C@]12CCCCC=C1N(Cc1ccco1)C(=O)[C@H](CC(=O)NCC1CCCCC1)C2`, -6.57% (inactive). For the compound `CCCn1c(NC(=O)C23CC4CC(CC(O)(C4)C2)C3)nc2ccccc21`, the inhibition was -9.2% (inactive). Next, `Cc1nnnn1/C(=C\c1ccccc1)C(=O)OCC(=O)N1CC2(C)CC1CC(C)(C)C2` (configuration not stated): 31.6% (inactive); `CC(=O)/C(=N\Nc1ccc(Cl)cc1Cl)Sc1cccc2cccnc12`: 63.7% (active).

With `CCCC(c1nnnn1C(C)(C)C)N1CCN(Cc2ccccc2)CC1` (configuration not stated), the inhibition is 12.5% (inactive). With `Cc1ccc(C(=O)c2coc3ccc(O)c(CN(C)C)c23)cc1`, the inhibition is -7.39% (inactive). Next, `COc1ccc(OC)c(/C=C/C(=O)c2ccc3c(c2)OCO3)c1`: 8.22% (inactive); `CC(C)(C)C(=O)Nc1cccc(-c2ccc[nH]2)n1`: -1.86% (inactive); `CC1CCN(S(=O)(=O)c2ccc3[nH]c(=O)ccc3c2)CC1`: -4.98% (inactive). Next, `COc1cc(C(C)=O)ccc1OC(=O)CN1C(=O)c2ccccc2C1=O`: -7.55% (inactive); `COc1ccc(NC(=O)/C(Cl)=C(/Cl)S(=O)Cc2ccc(C)cc2)cn1` (configuration not stated): 68.1% (active).

Consider `CC(Oc1ccc(Cl)cc1)C(=O)Nc1ncccn1` (configuration not stated), for which the inhibition was -3.28% (inactive). In the case of `Cc1cnc(CN(C)C(=O)CC2C(=O)NCCN2Cc2cccc(F)c2F)[nH]1` (configuration not stated), the inhibition is -7.04% (inactive). Next, `Cc1cccc(NC(=O)CN2CCN(CC(=O)NCC3(N4CCCCC4)CCCCC3)CC2)c1C`: -3.14% (inactive). For `Cc1ccc(S(=O)(=O)NCCSC(C)(C)C)cc1` the value was -0.527% (inactive). Consider `COc1ccc(N(C(=O)c2snc(C(N)=O)c2N)C(C(=O)NC2CCCC2)c2ccc(C)o2)c(OC)c1` (configuration not stated), for which the inhibition is 34.7% (inactive). Regarding `COc1cccc(NC(=O)CS(=O)(=O)c2cn(CC(=O)N3CCOCC3)c3ccccc23)c1`, the inhibition is 3.35% (inactive). `COc1ccc(NC2CC(=O)N(C)C2=O)cc1` (configuration not stated): the inhibition was -2.09% (inactive). Turning to `CC(C)Cn1c(N2CCN(C(=O)/C=C/c3ccccc3)CC2)nc2ccccc21`, the inhibition is 59.1% (active). With `COC(=O)C1CCN(C(=O)NC2CC(=O)N(c3ccc4c(c3)OCCO4)C2)CC1` (configuration not stated), the inhibition is 8.78% (inactive). For the compound `COC(=O)CC(=O)N1CCN(c2ccc(Cl)c(Cl)c2)CC1`, the inhibition was -5.75% (inactive). On to `O=C(Nc1ccc2c(c1)OCO2)C1CC(c2c(F)cccc2Cl)=NO1` (configuration not stated), for which the inhibition was 0.962% (inactive). Consider `O=C(/C=C/c1ccccc1[N+](=O)[O-])OCC(=O)N1CCCC1`, for which the inhibition is -0.221% (inactive). Consider `Cc1ccc(CN2CC(C(=O)N3CCN(S(=O)(=O)c4ccccc4)CC3)CC2=O)cc1` (configuration not stated), for which the inhibition is 3.15% (inactive). Next, `O=C(CSc1ccc(Cl)cc1)NC1CC1`: -0.473% (inactive). In the case of `Cc1ccc(S(=O)(=O)NCCNC(C)c2ccc(Br)cc2)cc1` (configuration not stated), the inhibition is 43.7% (active).

`CC(C)(C)c1cc(CN2CCN(CCC#N)CC2)cc(C(C)(C)C)c1O`: the inhibition is 1.34% (inactive). Next, `CCCCC[C@H](C)N1C[C@@H](COCc2ccccc2)Oc2cc(N3CC[C@@H](N(C)C)C3)ccc2S1(=O)=O`: 1.65% (inactive); `O=C1/C(=C\c2ccc([N+](=O)[O-])cc2)CS(=O)(=O)C/C1=C/c1ccc([N+](=O)[O-])cc1`: 50.3% (active); `O=C(NCN1CCN(CCO)CC1)c1cnccn1`: -9.7% (inactive).

Turning to `Cc1cc(C)nc(/N=C2\NC(=O)CC(C(=O)O)N2c2ccc(Cl)cc2Cl)n1` (configuration not stated), the inhibition was -2.42% (inactive). Next, `COc1ccccc1CNC(=O)C1CCN(C(=O)[C@@H]2Cc3ccccc3CN2)CC1`: -0.14% (inactive). Next, `O=C(NCc1ccc(Cl)cc1)C1CCN(S(=O)(=O)c2cccs2)CC1`: 53% (active). Consider `O=C(NCCC1CCCCN1S(=O)(=O)c1ccc(Cl)cc1)C(=O)NCc1ccco1` (configuration not stated), for which the inhibition was 2.6% (inactive). On to `COc1ccc(NC(=O)C[C@H]2C(=O)N(CCc3ccccc3)C[C@@H]2C)cc1`, for which the inhibition was 2.26% (inactive). As to `CC(OC(=O)c1ccc(-n2cnnn2)cc1)C(=O)NCc1ccccc1` (configuration not stated), the inhibition was -7.1% (inactive). On to `O=C(CCCOc1ccccc1)NNC(=O)c1ccc(Cl)cc1`, for which the inhibition is 17.9% (inactive). Next, `Cc1[nH]c(=O)c(C(=O)/C=C/c2ccccc2)c2c1CCCC2`: -9.45% (inactive); `Cc1ccc(SCC(=O)N2CCN(c3ccc(F)cc3)CC2)cc1`: 62.9% (active); `COC(=O)c1ccc(CN(c2ccccc2OC)S(=O)(=O)c2cccs2)o1`: 7.2% (inactive).

For `COc1ccc(/C=C/C(=O)NC(=S)N2CCCC(C(N)=O)C2)cc1` (configuration not stated), the inhibition was -8.77% (inactive). For `COc1ccc(OC)c(Cc2cnc3nc(N)nc(N)c3c2C)c1` the value was -1.26% (inactive); for `Cc1cccn2c(=O)nc(SCC(=O)NCc3ccccc3Cl)nc12`, -6.29% (inactive). Next, `Cc1ccc(S(=O)(=O)N2CC3C(=O)C[C@@H](c4ccccc4Cl)N(S(=O)(=O)c4ccc(C)cc4)C3CC2c2ccccc2)cc1` (some centres not stated): 17% (inactive). For `CC1=C/C(=N\OS(=O)(=O)c2ccccc2)C=CC1=O` the value was -17.6% (inactive); for `O=C(C(c1ccccc1)c1ccccc1)N1CCN(CC(O)COc2ccccc2)CC1` (configuration not stated), 53.5% (active); for `CC1CCN(S(=O)(=O)c2ccc(NC(=O)C3CC(=O)N(c4ccccc4)C3)cc2)CC1` (configuration not stated), 38% (inactive).

For `Cc1ccc(C)c(NC(=O)CN(C)C(=O)COc2ccc3ccccc3c2)c1`, the inhibition was 27.2% (inactive).

In the case of `CCNc1nc(NC(C)C)nc(OCCOC(=O)c2ccccc2)n1`, the inhibition was -0.581% (inactive). With `O=C(CCCC(=O)N(CC(=O)NC1CCCC1)Cc1ccccc1Cl)Nc1ccccn1`, the inhibition is -4.48% (inactive). For `CC(C)CN1C(=O)CN(S(C)(=O)=O)CC1(C)C(=O)NCc1ccccc1` (configuration not stated) the value was -1.75% (inactive). For `O=C1NC(c2ccccc2)Cc2ccncc21` (configuration not stated) the value was -15.8% (inactive).

Take `CCCCC(=O)N(C)c1c(CC)nc2c(OCc3ccc(Cl)cc3Cl)cccn12`: the inhibition was 42.4% (active). `Cc1ccc(-c2nn(-c3ccccc3)cc2/C=C/C(=O)Nc2cccc(S(N)(=O)=O)c2)cc1`: the inhibition was 41.1% (active).

Consider `Clc1cccc(N=C2NN=C(c3ccc4c(c3)OCCO4)CS2)c1`, for which the inhibition is 49.5% (active). For `COc1ccc(S(=O)(=O)N2CCOCC2)cc1C(=O)NC1CCCCC1` the value was 3.75% (inactive); for `COc1ccc(N2CCN(C(=O)COc3ccc4c(C)cc(=O)oc4c3)CC2)cc1`, -7.37% (inactive); for `CCOC(=O)C1CCN(C(=O)Nc2ccc(C)c(Cl)c2)CC1`, 8.32% (inactive). For `CN1C(=O)CC(N2CCN(c3ccccn3)CC2)C1=O` (configuration not stated) the value was 1.43% (inactive). As for `CC(C)N(Cc1ccccc1)C(=S)Nc1ccc(OC(F)F)cc1`, the inhibition is 53.9% (active). Regarding `COc1ccc(C(=O)CC(=O)c2ccc(C)cc2)c(O)c1`, the inhibition was -3.66% (inactive). For `O=C(NCCc1ccccc1Cl)C1CCC(=O)N(CCCc2ccccc2)C1` (configuration not stated) the value was 8.34% (inactive); for `CN(CC(=O)NC1CCN(Cc2ccccc2)CC1)S(=O)(=O)c1ccc(Cl)s1`, 1.99% (inactive); for `Cn1c(N)c(C(=O)COC(=O)C23CC4CC(CC(C4)C2)C3)c(=O)n(C)c1=O`, -6.77% (inactive).

As for `COC(=O)CNC(=O)C(CCSC)NC(C)=O` (configuration not stated), the inhibition was 5.29% (inactive).

As to `O=C(/C=C/c1cccc([N+](=O)[O-])c1)N1CCN(Cc2ccccc2)CC1`, the inhibition was 53.3% (active).

Regarding `COc1ccccc1N1CCN(C(=O)C2Cc3ccccc3CN2C(=O)c2ccco2)CC1` (configuration not stated), the inhibition was 7.65% (inactive).

`COC(=O)C[C@H]1C=C[C@@H](NS(=O)(=O)c2ccc(C)cc2)[C@@H](CO)O1`: the inhibition is -0.992% (inactive).

On to `CCCc1cc(=O)[nH]c(SCc2ccc(C#N)cc2)n1`, for which the inhibition was -20.6% (inactive).

`Cc1cc(C)cc(NC(=O)NC2CCN(CC(=O)Nc3cccc(Cl)c3C)CC2)c1`: the inhibition was 18.1% (inactive). Next, `COc1ccc(/C=C/C(=O)c2cc(Br)ccc(=O)c2O)cc1`: -0.626% (inactive). As for `COC1=C/C(=C/c2c(N)n3nc(CC(=O)N4CCOCC4)sc3nc2=O)C=CC1=O`, the inhibition was -0.898% (inactive). Next, `Nc1nc(SCC(=O)N2CCN(S(=O)(=O)c3ccc(Cl)cc3)CC2)n[nH]1`: -6.16% (inactive). Next, `O=C(Cc1ccccc1Cl)N1CCN(c2ccccn2)CC1`: 7.34% (inactive). For `Cc1onc(-c2ccccc2Cl)c1C(=O)N(Cc1ccc(N(C)C)cc1)C(C)C` the value was 1.77% (inactive); for `N#Cc1ncc(C(F)(F)F)cc1Oc1cccnc1`, -11% (inactive).

As to `O=C(COc1ccc(Cl)cc1)N1CCN(c2cccc(C(F)(F)F)c2)CC1`, the inhibition was 84.9% (active). For `COc1ccc(C(C(=O)NC2CCCCC2)N(C(=O)c2snc(C(N)=O)c2N)c2ccccc2OC)cc1` (configuration not stated) the value was 48.7% (active); for `CC(=O)c1ccc(OCC(=O)N(C)C2CCS(=O)(=O)C2)cc1` (configuration not stated), -3.69% (inactive). For `Cc1cccc(N2CCN(C(=O)/C=C/c3ccco3)CC2)c1C` the value was 33% (inactive); for `Oc1c(CN2CCN(c3ccc(F)cc3)CC2)cc(Cl)c2cccnc12`, 54.1% (active). As for `ONC(=Nc1ccc(Cl)cc1)c1ccccc1Cl`, the inhibition is -0.13% (inactive).
